Test results taken from the supplement of paper PMC9446081.
± gives the standard deviation of the averaged measurements.

Columns and labels:
Assay in all cases: relative enzymatic activity vs untreated control (fraction); higher = less inhibition
Conditions in all cases: 100 µM; incubation time: 2 h at 37 C
DNA gyrase = test system: DNA gyrase
Description: (§1)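 In vitro enzymatic inhibition assays (ProFoldin kits) for 12 purified essential E. coli enzymes or complexes, each treated with 218 active antibacterial compounds at 100 µM for 2 h at 37°C. Read-outs were fluorescence or absorbance (phosphate detection, dye binding), converted to activity via standard curves and expressed relative to untreated DMSO controls.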

DNA helicase = DNA helicase (UniProt P0ACB1)
Description: as §1

DNA ligase = DNA ligase (UniProt B1XA82)
Description: as §1

DNA polymerase = DNA polymerase (UniProt P10443)
Description: as §1

DNA primase = DNA primase (UniProt P0ABS7)
Description: as §1

GlmU = GlmU (UniProt A7ZTU1)
Description: as §1

Guanlyate kinase = Guanlyate kinase (UniProt Q0TBG1)
Description: as §1

MurA = MurA (UniProt Q3YX52)
Description: as §1

MurD = target: T1, MurD (UniProt P14900)
T1 sequence (whole entry): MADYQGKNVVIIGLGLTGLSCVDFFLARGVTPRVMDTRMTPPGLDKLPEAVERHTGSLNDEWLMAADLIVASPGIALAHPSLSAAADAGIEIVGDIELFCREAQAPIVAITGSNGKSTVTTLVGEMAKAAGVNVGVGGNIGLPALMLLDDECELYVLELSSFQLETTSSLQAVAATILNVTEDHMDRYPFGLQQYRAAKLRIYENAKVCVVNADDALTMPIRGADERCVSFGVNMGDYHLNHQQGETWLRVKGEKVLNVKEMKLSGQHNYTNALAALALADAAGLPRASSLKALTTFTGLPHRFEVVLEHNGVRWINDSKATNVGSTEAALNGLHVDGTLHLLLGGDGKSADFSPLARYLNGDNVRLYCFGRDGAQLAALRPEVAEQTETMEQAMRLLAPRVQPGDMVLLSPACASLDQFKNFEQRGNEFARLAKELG
Description: as §1

MurF = target: T2, MurF (UniProt P11880)
T2 sequence (whole entry): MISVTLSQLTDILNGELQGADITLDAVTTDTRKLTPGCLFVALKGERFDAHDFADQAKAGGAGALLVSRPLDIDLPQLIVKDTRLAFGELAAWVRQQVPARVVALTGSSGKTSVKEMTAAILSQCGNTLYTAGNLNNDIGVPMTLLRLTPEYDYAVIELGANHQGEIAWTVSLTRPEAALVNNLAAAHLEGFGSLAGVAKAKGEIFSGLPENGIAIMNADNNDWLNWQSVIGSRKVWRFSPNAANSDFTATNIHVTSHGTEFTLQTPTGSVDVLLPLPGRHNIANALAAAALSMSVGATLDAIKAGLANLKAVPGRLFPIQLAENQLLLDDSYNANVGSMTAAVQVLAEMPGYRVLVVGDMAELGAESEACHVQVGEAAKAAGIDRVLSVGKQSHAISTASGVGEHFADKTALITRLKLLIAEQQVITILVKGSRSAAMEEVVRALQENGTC
Description: as §1

RNA polymerase = test system: RNA polymerase
Description: as §1

DNA polymerase, sequence (P10443 whole entry): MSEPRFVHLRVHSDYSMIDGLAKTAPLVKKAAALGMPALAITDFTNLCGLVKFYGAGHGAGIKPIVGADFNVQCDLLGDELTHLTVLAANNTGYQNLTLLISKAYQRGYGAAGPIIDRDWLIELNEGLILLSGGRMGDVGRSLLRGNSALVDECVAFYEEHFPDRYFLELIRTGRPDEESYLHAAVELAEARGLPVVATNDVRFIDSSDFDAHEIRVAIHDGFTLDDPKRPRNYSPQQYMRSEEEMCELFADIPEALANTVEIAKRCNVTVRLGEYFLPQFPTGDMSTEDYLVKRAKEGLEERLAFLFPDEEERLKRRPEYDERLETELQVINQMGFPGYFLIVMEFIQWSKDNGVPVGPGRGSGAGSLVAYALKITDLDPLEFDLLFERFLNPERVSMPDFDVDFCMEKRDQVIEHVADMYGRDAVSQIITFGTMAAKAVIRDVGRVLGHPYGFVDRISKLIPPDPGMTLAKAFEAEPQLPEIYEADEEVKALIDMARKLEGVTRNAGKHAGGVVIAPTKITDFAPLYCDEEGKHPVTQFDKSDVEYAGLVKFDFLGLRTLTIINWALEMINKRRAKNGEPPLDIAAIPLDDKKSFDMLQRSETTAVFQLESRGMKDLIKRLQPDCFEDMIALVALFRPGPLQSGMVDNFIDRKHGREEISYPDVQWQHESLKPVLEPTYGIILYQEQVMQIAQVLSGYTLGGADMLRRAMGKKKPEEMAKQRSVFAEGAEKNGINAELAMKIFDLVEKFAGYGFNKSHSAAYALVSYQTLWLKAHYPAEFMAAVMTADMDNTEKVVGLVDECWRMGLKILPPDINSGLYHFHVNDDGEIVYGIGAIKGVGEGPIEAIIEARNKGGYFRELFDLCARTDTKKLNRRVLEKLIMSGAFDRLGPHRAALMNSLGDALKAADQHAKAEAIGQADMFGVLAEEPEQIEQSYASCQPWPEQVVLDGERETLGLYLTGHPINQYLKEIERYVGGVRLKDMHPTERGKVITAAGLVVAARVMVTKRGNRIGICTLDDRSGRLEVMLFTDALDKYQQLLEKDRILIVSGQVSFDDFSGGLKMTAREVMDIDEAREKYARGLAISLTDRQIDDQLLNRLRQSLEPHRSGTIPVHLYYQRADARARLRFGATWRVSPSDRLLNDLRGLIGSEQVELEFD
DNA primase, sequence (P0ABS7 whole entry): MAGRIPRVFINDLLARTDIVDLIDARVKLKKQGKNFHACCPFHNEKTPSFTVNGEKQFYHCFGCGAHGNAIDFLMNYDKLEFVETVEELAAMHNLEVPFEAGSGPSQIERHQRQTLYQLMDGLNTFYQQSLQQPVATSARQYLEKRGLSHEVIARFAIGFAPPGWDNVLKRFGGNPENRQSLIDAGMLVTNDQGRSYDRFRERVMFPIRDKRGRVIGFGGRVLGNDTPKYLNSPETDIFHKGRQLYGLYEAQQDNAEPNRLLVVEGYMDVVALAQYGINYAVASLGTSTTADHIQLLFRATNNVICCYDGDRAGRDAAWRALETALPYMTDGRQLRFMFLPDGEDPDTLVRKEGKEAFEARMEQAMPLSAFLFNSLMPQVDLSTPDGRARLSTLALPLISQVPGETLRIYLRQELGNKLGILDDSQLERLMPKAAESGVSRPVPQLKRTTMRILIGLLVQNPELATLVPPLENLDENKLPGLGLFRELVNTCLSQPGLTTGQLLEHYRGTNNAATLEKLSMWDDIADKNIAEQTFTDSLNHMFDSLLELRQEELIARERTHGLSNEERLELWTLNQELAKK
DNA ligase, sequence (B1XA82 whole entry): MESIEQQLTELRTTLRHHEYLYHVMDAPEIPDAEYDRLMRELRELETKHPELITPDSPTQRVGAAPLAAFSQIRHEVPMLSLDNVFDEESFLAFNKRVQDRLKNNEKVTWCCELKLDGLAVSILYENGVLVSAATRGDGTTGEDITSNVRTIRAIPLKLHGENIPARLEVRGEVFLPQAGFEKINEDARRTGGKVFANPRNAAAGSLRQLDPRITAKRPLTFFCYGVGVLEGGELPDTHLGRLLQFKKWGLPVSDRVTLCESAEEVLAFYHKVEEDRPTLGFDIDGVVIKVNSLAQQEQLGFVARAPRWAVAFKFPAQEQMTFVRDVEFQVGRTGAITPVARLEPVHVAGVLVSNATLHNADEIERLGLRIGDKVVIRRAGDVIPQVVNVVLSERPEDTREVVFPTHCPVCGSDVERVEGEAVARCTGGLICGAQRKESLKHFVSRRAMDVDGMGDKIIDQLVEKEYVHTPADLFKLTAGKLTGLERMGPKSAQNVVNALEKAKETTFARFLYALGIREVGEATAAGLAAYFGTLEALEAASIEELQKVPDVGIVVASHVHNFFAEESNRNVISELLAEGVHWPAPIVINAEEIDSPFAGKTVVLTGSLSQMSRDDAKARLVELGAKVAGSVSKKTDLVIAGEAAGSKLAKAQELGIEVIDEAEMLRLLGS
DNA helicase, sequence (P0ACB1 whole entry): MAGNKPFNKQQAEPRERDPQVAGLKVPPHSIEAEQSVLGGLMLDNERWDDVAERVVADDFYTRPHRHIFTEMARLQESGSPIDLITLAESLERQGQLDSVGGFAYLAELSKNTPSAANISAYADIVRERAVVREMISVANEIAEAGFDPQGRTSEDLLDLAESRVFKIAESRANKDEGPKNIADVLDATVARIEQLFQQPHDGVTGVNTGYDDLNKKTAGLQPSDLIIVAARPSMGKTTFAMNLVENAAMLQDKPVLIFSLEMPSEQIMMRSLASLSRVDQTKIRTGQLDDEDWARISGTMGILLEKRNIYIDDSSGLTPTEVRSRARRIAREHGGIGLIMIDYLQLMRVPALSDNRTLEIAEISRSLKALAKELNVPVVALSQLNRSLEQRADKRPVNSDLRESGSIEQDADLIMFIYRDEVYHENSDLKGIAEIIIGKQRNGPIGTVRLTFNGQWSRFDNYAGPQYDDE
Guanlyate kinase, sequence (Q0TBG1 whole entry): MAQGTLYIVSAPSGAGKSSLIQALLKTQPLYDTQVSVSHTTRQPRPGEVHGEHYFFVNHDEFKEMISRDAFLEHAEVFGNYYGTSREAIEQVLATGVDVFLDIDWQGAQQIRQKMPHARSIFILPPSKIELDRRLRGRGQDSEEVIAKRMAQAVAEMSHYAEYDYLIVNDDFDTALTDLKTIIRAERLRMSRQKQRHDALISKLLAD
GlmU, sequence (A7ZTU1 whole entry, looked up): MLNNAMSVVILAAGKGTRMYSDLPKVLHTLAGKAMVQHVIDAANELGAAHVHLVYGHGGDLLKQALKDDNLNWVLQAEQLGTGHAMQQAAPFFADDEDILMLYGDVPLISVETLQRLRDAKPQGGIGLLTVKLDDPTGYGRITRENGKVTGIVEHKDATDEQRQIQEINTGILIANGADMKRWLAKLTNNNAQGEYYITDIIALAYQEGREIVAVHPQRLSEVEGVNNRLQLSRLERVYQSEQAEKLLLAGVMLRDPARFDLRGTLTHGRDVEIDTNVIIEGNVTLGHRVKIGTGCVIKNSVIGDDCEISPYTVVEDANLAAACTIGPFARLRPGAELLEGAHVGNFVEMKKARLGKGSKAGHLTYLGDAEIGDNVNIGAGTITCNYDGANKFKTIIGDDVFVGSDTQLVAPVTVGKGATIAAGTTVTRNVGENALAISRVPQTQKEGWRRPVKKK
MurA, sequence (Q3YX52 whole entry): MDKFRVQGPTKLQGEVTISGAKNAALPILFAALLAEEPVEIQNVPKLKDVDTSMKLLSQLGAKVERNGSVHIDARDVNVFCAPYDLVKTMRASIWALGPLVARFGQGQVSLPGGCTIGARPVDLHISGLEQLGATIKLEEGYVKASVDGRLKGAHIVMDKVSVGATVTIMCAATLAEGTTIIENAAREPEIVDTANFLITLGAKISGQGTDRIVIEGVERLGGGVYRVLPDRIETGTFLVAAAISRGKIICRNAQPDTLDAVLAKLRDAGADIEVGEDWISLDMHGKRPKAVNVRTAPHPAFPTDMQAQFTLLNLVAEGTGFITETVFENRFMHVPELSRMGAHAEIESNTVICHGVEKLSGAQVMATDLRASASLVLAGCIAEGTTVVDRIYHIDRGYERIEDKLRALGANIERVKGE

| Compound | relative enzymatic activity (DNA gyrase) | relative enzymatic activity (DNA helicase) | relative enzymatic activity (DNA ligase) | relative enzymatic activity (DNA polymerase) | relative enzymatic activity (DNA primase) | relative enzymatic activity (GlmU) | relative enzymatic activity (Guanlyate kinase) | relative enzymatic activity (MurA) | relative enzymatic activity (MurD) | relative enzymatic activity (MurF) | relative enzymatic activity (RNA polymerase) |
| --- | --- | --- | --- | --- | --- | --- | --- | --- | --- | --- | --- |
| CCC(C)CCCCC(=O)NC(CCN)C(=O)NC(C(=O)NC(CCN)C(=O)NC1CCNC(=O)C(C(C)O)NC(=O)C(CCN)NC(=O)C(CCN)NC(=O)C(CC(C)C)NC(=O)C(Cc2ccccc2)NC(=O)C(CCN)NC1=O)C(C)O.O=S(=O)(O)O (configuration not stated) | 1.09 ± 0.019 | 0.653 ± 0.23 | 0.982 ± 0.031 | 1.36 ± 0.48 | 0.688 ± 0.15 | 1.037 ± 0.0054 | 0.9729 ± 0.0096 | 0.649 ± 0.024 | 0.639 ± 0.43 | 0.894 ± 0.25 | 0.892 ± 0.046 |
| CON=C(C(=O)NC1C(=O)N2C(C(=O)OCOC(=O)C(C)(C)C)=C(C=Cc3scnc3C)CSC12)c1csc(N)n1 (configuration not stated) | 0.894 ± 0.26 | 0.379 ± 0.064 | 1.24 ± 0.4 | 1.24 ± 0.33 | 0.894 ± 0.029 | 0.914 ± 0.031 | 0.794 ± 0.14 | 0.253 ± 0.062 | 0.568 ± 0.41 | 0.893 ± 0.24 | 0.872 ± 0.034 |
| CC(=O)On1cc(F)c(=O)[nH]c1=O | 0.636 ± 0.53 | 0.603 ± 0.23 | 0.979 ± 0.23 | 1.03 ± 0.18 | 0.765 ± 0.056 | 0.977 ± 0.015 | 0.859 ± 0.015 | 0.673 ± 0.096 | 0.464 ± 0.59 | 0.933 ± 0.22 | 0.746 ± 0.13 |
| CCCC[P+](CCCC)(CCCC)Cc1ccc(NC(=O)[C@H](Cc2ccc3ccccc3c2)N/C(=N/C2CCCCC2)NC2CCCCC2)cc1 | 0.00696 ± 0.0098 | 0.0186 ± 0.0015 | 1.08 ± 0.094 | 0.73 ± 0.026 | 0.595 ± 0.0097 | 0.134 ± 0.011 | 0.223 ± 0.023 | 0.0355 ± 0.0073 | 0.167 ± 0.12 | 0.108 ± 0.017 | 0.346 ± 0.01 |
| N[C@@H](C(=O)N[C@@H]1C(=O)N2C(C(=O)O)=C(Cl)CC[C@H]12)c1ccccc1 | 0.732 ± 0.43 | 0.524 ± 0.089 | 0.931 ± 0.12 | 1.03 ± 0.087 | 0.831 ± 0.025 | 1 ± 0.036 | 0.943 ± 0.061 | 0.582 ± 0.21 | 0.603 ± 0.4 | 0.963 ± 0.22 | 0.811 ± 0.13 |
| Cc1cc(=O)c(C(=O)N[C@@H](C(=O)N[C@@H]2C(=O)N3C(C(=O)O)=C(CSc4nnnn4C)CS[C@H]23)c2ccc(O)cc2)c[nH]1 | 0.759 ± 0.035 | 0.278 ± 0.28 | 0.862 ± 0.016 | 1.08 ± 0.15 | 0.766 ± 0.023 | 0.919 ± 0.03 | 0.946 ± 0.015 | 0.116 ± 0.018 | 0.634 ± 0.44 | 0.92 ± 0.2 | 0.505 ± 0.5 |
| CC(C)CCCC(=O)N[C@@H](CCNCS(=O)(=O)O)C(=O)N[C@H](C(=O)N[C@@H](CCNCS(=O)(=O)O)C(=O)N[C@H]1CCNC(=O)[C@H]([C@@H](C)O)NC(=O)[C@H](CCNCS(=O)(=O)O)NC(=O)[C@H](CCNCS(=O)(=O)O)NC(=O)[C@H](CC(C)C)NC(=O)[C@H](CC(C)C)NC(=O)[C@H](CCNCS(=O)(=O)O)NC1=O)[C@@H](C)O | 0.555 ± 0.027 | 0.608 ± 0.27 | 1.01 ± 0.41 | 1.14 ± 0.27 | 0.8249 ± 0.007 | 1.0459 ± 0.00074 | 0.666 ± 0.056 | 0.723 ± 0.12 | 0.585 ± 0.35 | 0.903 ± 0.13 | 0.813 ± 0.041 |
| CC(C)[C@@H](CC[C@@H](C)[C@H]1CC[C@H]2[C@@H]3[C@H](O)C[C@H]4C[C@@H](NCCCNCCCCNCCCN)CC[C@]4(C)[C@H]3CC[C@]12C)OS(=O)(=O)O | 1.18 ± 0.2 | 0.0588 ± 0.066 | 0.674 ± 0.096 | 0.126 ± 0.02 | 0.419 ± 0.016 | 0.813 ± 0.091 | 0.334 ± 0.028 | 0.187 ± 0.029 | 0.59 ± 0.41 | 1.03 ± 0.027 | 0.146 ± 0.0049 |
| CO/N=C(\C(=O)N[C@@H]1C(=O)N2C(C(=O)O)=C(CSC(=O)c3ccco3)CS[C@H]12)c1csc(N)n1 | 0.0013 ± 0.0018 | 0.049 ± 0.0096 | 0.817 ± 0.063 | 0.312 ± 0.026 | 0.533 ± 0.092 | 0.492 ± 0.17 | 0.778 ± 0.12 | 0.0403 ± 0.017 | 0.125 ± 0.094 | 0.82 ± 0.26 | 0.602 ± 0.68 |
| O=C([O-])C1=C(CSc2nnnn2CS(=O)(=O)[O-])CSC2C(NC(=O)C(O)c3ccccc3)C(=O)N12.[Na+].[Na+] (configuration not stated) | 0.964 ± 0.12 | 0.74 ± 0.14 | 1.26 ± 0.45 | 1.24 ± 0.4 | 0.753 ± 0.0084 | 1.1 ± 0.034 | 0.879 ± 0.012 | 0.1 ± 0.034 | 0.217 ± 0.2 | 1.03 ± 0.24 | 0.815 ± 0.068 |
| Cc1cc(O)c(C(=O)NC(C(=O)NC2C(=O)N3C(C(=O)O)=C(CSc4nnnn4C)CSC23)c2ccc(O)cc2)cn1 (configuration not stated) | 0.926 ± 0.39 | 0.805 ± 0.39 | 1.22 ± 0.41 | 1.34 ± 0.42 | 0.891 ± 0.028 | 0.962 ± 0.018 | 0.925 ± 0.044 | 0.346 ± 0.0056 | 0.601 ± 0.41 | 0.945 ± 0.24 | 0.862 ± 0.071 |
| CS(=O)(=O)c1ccc(C(O)C(CF)NC(=O)C(Cl)Cl)cc1 (configuration not stated) | 0.854 ± 0.44 | 0.577 ± 0.2 | 1.21 ± 0.24 | 1.29 ± 0.35 | 0.8787 ± 0.0014 | 0.977 ± 0.042 | 0.976 ± 0.14 | 0.796 ± 0.099 | 0.575 ± 0.38 | 0.945 ± 0.21 | 0.916 ± 0.026 |
| CN(C)[C@@H]1C(=O)[C@@H](C(N)=O)C(=O)[C@@]2(O)C(=O)[C@H]3C(=O)c4c(O)ccc(Cl)c4[C@@H](O)[C@H]3C[C@@H]12 | 1.05 ± 0.19 | 0.508 ± 0.1 | 0.858 ± 0.066 | 1.17 ± 0.28 | 0.754 ± 0.018 | 1.02 ± 0.063 | 0.831 ± 0.16 | 0.336 ± 0.14 | 0.621 ± 0.42 | 0.975 ± 0.23 | 0.749 ± 0.19 |
| CCC=C(C(=O)NC1C(=O)N2C(C(=O)OCOC(=O)C(C)(C)C)=C(COC(N)=O)CSC12)c1csc(N)n1.Cl (configuration not stated) | 0.924 ± 0.071 | 0.354 ± 0.016 | 0.883 ± 0.11 | 1.17 ± 0.27 | 0.907 ± 0.088 | 0.939 ± 0.024 | 1.02 ± 0.098 | 0.293 ± 0.18 | 0.576 ± 0.37 | 0.941 ± 0.21 | 0.977 ± 0.094 |
| C=CC1=C(C(=O)O)N2C(=O)[C@@H](NC(=O)/C(=N\OCC(=O)O)c3csc(N)n3)[C@H]2SC1 | 0.321 ± 0.084 | 0.432 ± 0.089 | 0.941 ± 0.17 | 1.06 ± 0.23 | 0.662 ± 0.021 | 1.046 ± 0.0058 | 0.886 ± 0.1 | 0.0787 ± 0.0056 | 0.606 ± 0.41 | 0.954 ± 0.18 | 0.822 ± 0.32 |
| Cl.N=C(N)n1cccn1 | 0.0897 ± 0.13 | 0.649 ± 0.3 | 1.13 ± 0.067 | 1.15 ± 0.22 | 0.868 ± 0.027 | 1.014 ± 0.0039 | 0.902 ± 0.2 | 0.813 ± 0.052 | 0.613 ± 0.43 | 0.939 ± 0.23 | 0.787 ± 0.012 |
| O=C(O)c1cn(C2CC2)c2cc(N3CCNCC3)c(F)cc2c1=O | 0.0423 ± 0.06 | 0.645 ± 0.22 | – | 0.688 ± 0.4 | 0.687 ± 0.18 | 1.09 ± 0.16 | 0.932 ± 0.065 | 0.705 ± 0.28 | 0.576 ± 0.41 | 0.991 ± 0.21 | 0.771 ± 0.006 |
| NCc1ccccc1CC(=O)NC1C(=O)N2C(C(=O)O)=C(CSc3nnnn3CC(=O)O)CSC12 (configuration not stated) | 1.03 ± 0.026 | 0.487 ± 0.014 | 1.19 ± 0.037 | 1.38 ± 0.51 | 0.683 ± 0.18 | 1.05 ± 0.23 | 0.988 ± 0.13 | 0.08776 ± 0.00022 | 0.581 ± 0.39 | 0.979 ± 0.2 | 0.979 ± 0.23 |
